# Results filed as inconclusive are left out. A call without a number means that no potency is given here. Calls of active or inactive are those of the source. Calls come from the whole dose curve; as a rule, active = well fitted inhibition curve with a large enough effect; inconclusive = small, poorly fitted or top-dose-only effect; inactive = no such curve, though single readings can be large or run the other way. *1 amine or outer side, *2 acyl side, *3 side chain or, on linkers, in order; H or OH if unused. Where a SMILES comes first, the peptide text is derived from it. Bridges are numbered along the chain shown (N, C = ends). [ ]: non-standard residue; d: D form. The star is where a group is joined. pTerphenylCO(4''-OnC5H11) = CCCCCOc1ccc(-c2ccc(-c3ccc(C(=O)*)cc3)cc2)cc1; Orn(4R-OH,5R-OH) = O=C([C@H](C[C@@H](O)[C@@H](O)N[*:3])N[*:1])[*:2]; hTyr(3S-OH,4S-OH) = N[C@H](C(=O)O)[C@H](O)[C@@H](O)c1ccc(O)cc1; Pro(3S-OH,4S-Me) = C[C@H]1CN[C@H](C(=O)O)[C@H]1O; Hyp = O=C(O)[C@@H]1C[C@@H](O)CN1
# Assays:
# [1] = tested on: Zika virus NS2B-NS3 protease (unlinked complex); assay: Primary screen GU Rhodamine qHTS for Zika virus inhibitors: Unlinked NS2B-NS3 protease assay (AID 1347159); conditions: Recombinant ZIKV NS2B-NS3 protease, Rhodamine110 substrate fluorescence; series mostly up to 107 µM; note: nearly all actives have a fitted effect of over 60% in size; note: potency is the fitted concentration of half-maximal effect
# Method in brief: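 Unlinked NS2B/NS3, 25 nM; Rhod110 peptide, 1.5 microM; compounds, up to 114 microM. Reaction run 15 min at RT in 10 mM Tris-HCl pH 8.0, 0.01% Tween 20; kinetic fluorescence change fitted with a 4-parameter Hill model.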
# [2] = tested on: Zika virus NS2B-NS3 protease (linked construct); assay: Primary screen NINDS Rhodamine qHTS for Zika virus inhibitors (AID 1347160); conditions: purified NS2B-NS3 protease, Rhodamine110 substrate fluorescence; series mostly up to 57.1 µM; note: nearly all actives have a fitted effect of over 55% in size
# Method in brief: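 Single-chain NS2B-NS3 protease, 25 nM, pH 8.0; compounds preincubated 15 min. Activity: Rhodamine110 release from 1.5 microM substrate over 15 min, room temperature, data fitted to 4-parameter Hill.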
SMILES,Potency [1],Potency [2]
C/C=C(\C)C(=O)O[C@H]1C=CC(=O)O[C@H]1/C=C/[C@@H](O)[C@H](C)O,inactive,inactive
CC(C)(O)C1CC(=O)C2(C)C(CCC3(C)C(c4ccoc4)OC(=O)C4OC432)C12CCC(=O)OC2 (centres undefined),inactive,inactive
CC(C)(O)c1ccc2c(c1)ncn2-c1cccc(-c2ccccc2C#N)c1,inactive,inactive
Cc1nc(-c2cn3c(n2)-c2ccc(-c4cnn(C(C)(C)C(N)=O)c4)cc2OCC3)n(C(C)C)n1,inactive,inactive
Cc1cc2c(c(=O)o1)C=C1CC[C@H]([C@H](C)Cn3cnc(=N)c4[nH]cnc43)C[C@@H]1O2,inactive,inactive
CCc1cc(C(N)=O)ccc1-n1nc(C(C)C)c2c(-n3cnc(-c4cnn(C)c4)c3)ccnc21,inactive,inactive
O=C(NCC1(N2CCN(c3ccccc3)CC2)CCOCC1)c1cccnc1Sc1ccccc1,inactive,inactive
COc1ccc(S(=O)(=O)Nc2c(C)cc(C)cc2C)cc1,inactive,inactive
Cc1noc(C)c1-c1cc(O)cc(C(O)c2ccccc2)c1 (centres undefined),inactive,inactive
N#Cc1ccc(COC[C@H]2O[C@@H](n3c(NCc4ccc(Cl)c(Cl)c4)nc4c(N)ncnc43)[C@H](O)[C@@H]2O)cc1,inactive,inactive
CC(=O)OC[C@]12[C@H](OC(C)=O)[C@H](OC(=O)c3ccccc3)[C@@H]3[C@@H](OC(C)=O)[C@]1(OC3(C)C)[C@H](C)C[C@H](OC(C)=O)[C@@H]2OC(=O)c1ccccc1,inactive,inactive
O=c1cc(OCc2ccc(F)cc2)ccn1-c1ccc(OCCN2CCCC2)cc1,inactive,inactive
Cc1cc(F)ccc1-c1nc(NCCN=C(N)NC#N)nc2c1ccc(=O)n2-c1c(F)cccc1F,inactive,inactive
O=C(NCCN1CCC(n2c(=O)[nH]c3ccccc32)CC1)c1ccc2ccccc2c1,inactive,inactive
O=c1[nH]cnc2c([C@@H]3N[C@H](CO)[C@@H](O)[C@H]3O)c[nH]c12,inactive,inactive
O=C(NCCCCCCCCNC(=O)C(Cl)Cl)C(Cl)Cl,inactive,inactive
COc1ccccc1N1CCN(CC(C(=O)NC(C)(C)C)c2ccccc2)CC1 (centres undefined),inactive,inactive
CO[C@@H]1CC(OC2CCC3(C)C(CCC45CCC(C6=CC(=O)OC6)C(C)(CCC43)C5=O)C2)O[C@H](C)[C@@H]1O[C@@H]1O[C@H](CO[C@@H]2O[C@H](CO)[C@@H](O)[C@H](O)[C@H]2O)[C@@H](O)[C@H](O)[C@H]1O (some centres undefined),inactive,inactive
COc1cccc(-c2cc(F)ccc2C2Cc3nc(N)nc(C)c3C(=O)N2)n1 (centres undefined),inactive,inactive

SMILES,Potency [1],Potency [2]
CCN1C(C)(C)CC(Oc2ccc(C(=O)Nc3ccc(NC(=O)Nc4cc(C(C)(C)C)on4)cc3)nc2)CC1(C)C,inactive,inactive
COc1ccc(-c2csc(NC(=O)[C@H]3CCCCN3S(=O)(=O)c3ccc(C)cc3)n2)cc1,inactive,inactive
FC(F)(F)c1ccc(/C=C/c2nc(COc3ccc(CCCCn4ccnn4)cc3)co2)cc1,inactive,inactive
N[C@@H]1c2cccnc2[C@H](OC(=O)N2CCC(n3c(=O)[nH]c4ncccc43)CC2)CC[C@H]1c1cccc(F)c1F,inactive,inactive
CC1CCCC[C@H]2C(=O)C=C[C@H](O)[C@@H]2CC(=O)O1 (some centres undefined),inactive,inactive
CNS(=O)(=O)c1ccccc1Nc1nc(Nc2ccc(N3CCN(C)CC3)cc2OC)ncc1Br,inactive,inactive
C=C(C)C(=O)O[C@H]1C[C@@](C)(O)C2(O)CCC(C)(/C=C3/OC(=O)C(COC)=C31)O2 (some centres undefined),inactive,inactive
CN(C)C(=O)C(=O)c1cn(C)c2cc(Cl)c(C(=O)N3CCC(Cc4ccc(F)cc4)CC3)cc12,inactive,inactive
CC1(C)CN(C(=O)c2ccc(-c3cccc4nc(NC(=O)C5CC5)nn34)cc2)C1,inactive,inactive
Cc1ccc(-c2c(C(=O)CCl)n(CCCO)c3ncnc(N)c23)cc1,inactive,inactive
COc1ccc2nc(-c3cc(OC)c(OC)c(OC)c3)cc(C(=O)NCC(=O)Nc3ccc(C(C)=O)cc3)c2c1,inactive,inactive
C[C@@H](c1ccc2nccn2c1)n1nnc2ncc(-c3cnn(C)c3)nc21,inactive,inactive
CC(=O)O[C@@H]1C2=C(O)C(=O)[C@](C)(OC(C)=O)C(=O)C2=CO[C@@]12O[C@@H](C)CC[C@H]2OC(C)=O,inactive,inactive
CN1CCN(S(=O)(=O)c2ccc(-c3cnc(N)c(C(=O)Nc4cccnc4)n3)cc2)CC1,inactive,inactive
C[C@H](Nc1ncnc2nc[nH]c12)c1cc2cccc(Cl)c2c(=O)n1-c1ccccc1,inactive,inactive
O=C(CCl)Nc1cccc(NC2=NS(=O)(=O)c3ccccc32)c1,inactive,inactive
CC(C)=C[C@@H]1[C@H](CO[C@@H]2O[C@H](CO)[C@@H](O)[C@H](O)[C@H]2O)C1(C)C,inactive,inactive
OC(c1ccc(-c2ccc(CN3CCN(Cc4ccncc4)CC3)cc2)c(F)c1)(C(F)(F)F)C(F)(F)F,inactive,inactive
CC(=O)OC1CC(C)(C(=O)O)CC2C3=CC(=O)C4C5(C)CCC(OC6OC(C(=O)O)C(O)C(O)C6OC6OC(C(=O)O)C(O)C(O)C6O)C(C)(C)C5CCC4(C)C3(C)CCC12C (centres undefined),inactive,inactive

SMILES,Potency [1],Potency [2]
CCNC(=O)Nc1ccc(-c2nc3c(c(N4CCOCC4C)n2)CCN(C2COC2)C3)cc1 (centres undefined),inactive,inactive
"CCCCCOc1ccc(-c2ccc(-c3ccc(C(=O)N[C@H]4C[C@@H](O)[C@@H](O)NC(=O)[C@@H]5[C@@H](O)[C@@H](C)CN5C(=O)[C@H]([C@@H](C)O)NC(=O)[C@H]([C@H](O)[C@@H](O)c5ccc(O)cc5)NC(=O)[C@@H]5C[C@@H](O)CN5C(=O)[C@H]([C@@H](C)O)NC4=O)cc3)cc2)cc1 ({pTerphenylCO(4''-OnC5H11)}-[Orn(4R-OH,5R-OH)]T[Hyp][hTyr(3S-OH,4S-OH)]T[Pro(3S-OH,4S-Me)]; lactam 1-C)",31.6 µM (active),inactive
CCCCCCOC(=O)/N=C(\N)c1ccc(NCc2nc3cc(C(=O)N(CCC(=O)OCC)c4ccccn4)ccc3n2C)cc1,inactive,inactive
C[C@H](Oc1cc(-c2cnn(C3CCNCC3)c2)cnc1N)c1c(Cl)ccc(F)c1Cl,inactive,inactive
O=C(NNc1nc2cc(F)ccc2n2cccc12)c1cnccn1,inactive,inactive
O=C(NO)c1ccc(CC(=O)N(CCO)c2ccccc2)cc1,inactive,inactive
COc1cc(CCc2cc(NC(=O)c3ccc(N4CC(C)NC(C)C4)cc3)n[nH]2)cc(OC)c1 (centres undefined),inactive,inactive
Cc1cc(C(=O)Nc2cc(Nc3ccc4c(/C=C/c5ccccn5)n[nH]c4c3)ccc2F)n(C)n1,inactive,inactive
COCC(=O)NC/C=C/c1ccc2ncnc(Nc3ccc(Oc4ccc(C)nc4)c(C)c3)c2c1,inactive,inactive
CCCOc1ccc(S(=O)(=O)N2CCN(CCO)CC2)cc1-c1nc2c(CCC)cn(CC)c2c(=O)[nH]1,inactive,inactive
COc1ccc(CNc2nc(N(CCO)CCO)nc3c2ncn3C(C)C)cc1,inactive,inactive
OC1(CN2CCC(COc3noc4cccc(O[C@@H]5CCOC5)c34)CC2)CCOCC1,inactive,inactive
COc1cc(CCO)ccc1O[C@@H]1O[C@H](CO)[C@@H](O)[C@H](O)[C@H]1O,inactive,inactive
CCOc1ccc(CCNC(=O)c2cc3sc(Cl)cc3n2C)cc1OCC,inactive,inactive
CCCc1cc(C)[nH]c(=O)c1CNC(=O)c1cc(-c2ccc(N3CCN(C(C)C)CC3)nc2)cc2c1cnn2C(C)C,inactive,inactive
CC1=CC2/C=C(\C)CCC(O)C/C=C/C(=O)OC23C(=O)NC(CC(C)C)C3C1C (centres undefined),inactive,inactive
Clc1ncoc1-c1c[nH]c2ccccc12,inactive,inactive
CN1CC2CN(c3ccc4oc5ccccc5c(=O)c4c3)CC2C1 (centres undefined),inactive,inactive
Cc1csc2c(N[C@@H](C)CN3CCN(S(=O)(=O)c4ccc(Cl)c(Cl)c4)CC3)ncnc12,inactive,inactive
